Drawing on PubChem BioAssay (NCATS), this text covers Potency for ten compounds.

Assay [1] can be described thus: qHTS of pediatric cancer cell lines to identify multiple opportunities for drug repurposing: Primary screen for DAOY cells (AID 1347090). Note: nearly all actives have a fitted effect of over 55% in size. Note: potency is the fitted concentration of half-maximal effect. The method, boiled down:
(§1)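 Cell viability, CellTiter-Glo luminescence; 500-1,000 cells/well, 8- or 11-point titration, 48 h compound exposure at 37 degrees C, 5% CO2. Controls: DMSO neutral, bortezomib 2.3 µM final as positive.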
A general note: qHTS replaces the single test concentration by a dilution series.

Assay [2] can be described thus: qHTS of pediatric cancer cell lines to identify multiple opportunities for drug repurposing: Primary screen for SJ-GBM2 cells (AID 1347091). Note: potency is the fitted concentration of half-maximal effect. The method in brief: as §1
The nature of assay [3]: qHTS of pediatric cancer cell lines to identify multiple opportunities for drug repurposing: Primary screen for A673 cells (AID 1347092). Note: nearly all actives have a fitted effect of over 45% in size. Note: potency is the fitted concentration of half-maximal effect. The method in brief: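 48 h compound exposure, A673, 500-1,000 cells/well, 37 degrees C/5% CO2. MIPE: 11-point, 0.78 nM-46 µM; NPC: 8-point, 0.59 nM-46 µM (final). Readout CellTiter-Glo luminescence after 15 min RT.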
The nature of assay [4]: qHTS of pediatric cancer cell lines to identify multiple opportunities for drug repurposing: Primary screen for NB-EBc1 cells (AID 1347095). Note: potency is the fitted concentration of half-maximal effect. The method, boiled down: (§2)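 Viability was measured as metabolically active cells after 48 hours of treatment, read by CellTiter-Glo luminescence. Compounds were tested at multiple final concentrations, giving concentration-response curves.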

A short description of assay [5]: qHTS of pediatric cancer cell lines to identify multiple opportunities for drug repurposing: Primary screen for U-2 OS cells (AID 1347096). Note: nearly all actives have a fitted effect of over 50% in size. Note: potency is the fitted concentration of half-maximal effect. The method in brief:
(§3)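 Cells (500-1,000/well) rested 5 h, then received compounds for 48 h; metabolically active cells were measured by CellTiter-Glo luminescence. Final concentrations spanned up to 46 µM (MIPE, 11-point) or 0.59 nM-46 µM (NPC, 8-point) in primary screens, 11-point in follow-ups.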

Assay [6] can be described thus: qHTS of pediatric cancer cell lines to identify multiple opportunities for drug repurposing: Primary screen for NB1643 cells (AID 1347099). Note: nearly all actives have a fitted effect of over 50% in size. Note: potency is the fitted concentration of half-maximal effect. The method in brief:
as §2

A short description of assay [7]: qHTS of pediatric cancer cell lines to identify multiple opportunities for drug repurposing: Primary screen for OHS-50 cells (AID 1347103). Note: nearly all actives have a fitted effect of over 40% in size. Note: potency is the fitted concentration of half-maximal effect. The method, boiled down:
as §3

Assay [8] is described as follows: qHTS of pediatric cancer cell lines to identify multiple opportunities for drug repurposing: Primary screen for RD cells (AID 1347104). Note: nearly all actives have a fitted effect of over 55% in size. Note: potency is the fitted concentration of half-maximal effect. The method in brief: as §2
Assay [9] is described as follows: qHTS of pediatric cancer cell lines to identify multiple opportunities for drug repurposing: Primary screen for MG 63 (6-TG R) cells (AID 1347105). Note: nearly all actives have a fitted effect of over 50% in size. Note: potency is the fitted concentration of half-maximal effect. The method, boiled down: as §2
Assay [10] in a line: qHTS of pediatric cancer cell lines to identify multiple opportunities for drug repurposing: Primary screen for control Hh wild type fibroblast cells (AID 1347106).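 Note: series mostly up to about 46 µM; a drop in luminescence marks cytotoxicity and a rise apparent proliferation; nearly all actives have a fitted effect of over 55% in size.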 The method in brief:
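Viability after 48 h compound treatment at 37C, 500-1,000 cells/well, read as ATP luminescence with CellTiter-Glo. Primary screens used 11-point (MIPE, 0.78 nM-46 µM) or 8-point (NPC, 0.59 nM-46 µM) final concentrations; follow-up screens used 11-point dilutions.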

The nature of assay [11]: qHTS of pediatric cancer cell lines to identify multiple opportunities for drug repurposing: Primary screen for SK-N-SH cells (AID 1347098). Note: nearly all actives have a fitted effect of over 65% in size. Note: potency is the fitted concentration of half-maximal effect. The method, boiled down: as §3
Assay [12] is described as follows: qHTS of pediatric cancer cell lines to identify multiple opportunities for drug repurposing: Primary screen for LAN-5 cells (AID 1347100). Note: potency is the fitted concentration of half-maximal effect. The method in brief:
as §3

Assay [13] in a line: qHTS of pediatric cancer cell lines to identify multiple opportunities for drug repurposing: Primary screen for BT-12 cells (AID 1347101). Note: nearly all actives have a fitted effect of over 25% in size. The method in brief:
as §3

A short description of assay [14]: qHTS of pediatric cancer cell lines to identify multiple opportunities for drug repurposing: Primary screen for Rh30 cells (AID 1347107). Note: nearly all actives have a fitted effect of over 75% in size. Note: potency is the fitted concentration of half-maximal effect. The method, boiled down:
as §3

Assay [15] can be described thus: qHTS of pediatric cancer cell lines to identify multiple opportunities for drug repurposing: Confirmatory screen for NB1643 cells (AID 1347109). Note: nearly all actives have a fitted effect of over 45% in size. The method in brief:
as §3

A short description of assay [16]: qHTS of pediatric cancer cell lines to identify multiple opportunities for drug repurposing: Primary screen for BT-37 cells (AID 1347094). Note: potency is the fitted concentration of half-maximal effect. The method in brief:
as §2

Assay [17] is described as follows: qHTS of pediatric cancer cell lines to identify multiple opportunities for drug repurposing: Primary screen for Saos-2 cells (AID 1347097). Note: nearly all actives have a fitted effect of over 40% in size. The method, boiled down: as §2
The nature of assay [18]: qHTS of pediatric cancer cell lines to identify multiple opportunities for drug repurposing: Primary screen for Rh18 cells (AID 1347102). Note: nearly all actives have a fitted effect of over 65% in size. The method, boiled down: as §3
A short description of assay [19]: qHTS of pediatric cancer cell lines to identify multiple opportunities for drug repurposing: Primary screen for Rh41 cells (AID 1347108).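 Note: series mostly up to about 46 µM; luminescence drop marks cytotoxic hits; nearly all actives have a fitted effect of over 70% in size.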 The method in brief: as §2

Results filed as inconclusive are left out. Active and inactive are the calls of the source. Calls come from the whole dose curve; as a rule, active = well fitted curve in the direction sought with a large enough effect; inconclusive = small, poorly fitted or top-dose-only effect, or another doubt; inactive = no such curve, though single readings can be large; an effect the other way counts as inactive or inconclusive.

For `CCOC(=O)N1c2ccc(C(F)(F)F)cc2[C@@H](N(Cc2cc(C(F)(F)F)cc(C(F)(F)F)c2)C(=O)OC)C[C@H]1CC`, the Potency result in [1], in [2], in assay [3], in assay [4], in assay [5] and in assay [6] was “inactive” throughout. Moreover, the Potency result in assay [8], in assay [9] and in assay [10] was “inactive” in each case. Further, in assay [7], the Potency is 15.3 µM (active).
For the compound `CC1=C(CC(=O)O)c2cc(F)ccc2C1=Cc1ccc(S(C)=O)cc1` (stereo unspecified), the Potency in assay [1] was 3.72 µM (active); in [3] it was 1.48 µM (active); in [4], 18.7 µM (active); in assay [11], 19.2 µM (active); in [12] it was 26.4 µM (active). Moreover, the Potency result in [2], in [5], in assay [13], in assay [14] and in assay [15] was “inactive” each time.
Take `C[C@@H]1[C@H](O)[C@@H](C)C=CC=CC=CC=CC=CC=CC=C[C@H](O[C@@H]2O[C@H](C)[C@H](O)[C@H](N)[C@@H]2O)C[C@@H]2O[C@](O)(C[C@@H](O)C[C@@H](O)[C@H](O)CC[C@@H](O)C[C@@H](O)CC(=O)O[C@H]1C)C[C@H](O)[C@@H]2C(=O)O`: the Potency entry in assay [1], in [2], in [16], in assay [5], in assay [17] and in assay [13] was “inactive” in each case. For the same compound, the Potency entry in [18], in [7], in assay [9], in assay [10] and in assay [15] was “inactive” each time. For the same compound, the Potency in assay [3] is 0.148 µM (active); in assay [6] it was 0.166 µM (active); in assay [8], 0.743 µM (active); in [14], 0.418 µM (active).
Turning to `CC[C@H](C=C[C@@H](C)[C@H]1CC[C@H]2[C@@H]3CC=C4C[C@@H](O)CC[C@]4(C)[C@@H]3CC[C@]12C)C(C)C`, the Potency entry in [1], in assay [2], in [3], in assay [16], in assay [4] and in assay [5] was “inactive” throughout. Also, the Potency result in [6], in assay [12], in assay [13], in [18], in assay [7] and in assay [8] was “inactive” throughout. The Potency result in assay [10], in assay [14] and in [19] was “inactive” each time.
Consider `O=C1C(CCC(O)c2ccc(F)cc2)C(c2ccc(O)cc2)N1c1ccc(F)cc1` (stereo unspecified), for which the Potency entry in assay [1], in assay [2], in [3], in assay [16], in assay [5] and in assay [17] was “inactive” each time. For the same compound, the Potency entry in [11], in [6], in assay [12], in [13], in assay [18] and in assay [8] was “inactive” in each case. In addition, the Potency entry in [9], in [10], in assay [14] and in assay [19] was “inactive” throughout.
Consider `Cc1ccc(NC(=O)Nc2cc(C(F)(F)F)ccc2F)cc1Nc1ccc2c(c1)NC(=O)C2=Cc1ccc[nH]1`, for which the Potency is 14.8 µM (active) in [1]; 10.5 µM (active) in assay [2]; 7.43 µM (active) in [3]; 24.3 µM (active) in assay [16]; 11.8 µM (active) in [4]; 23.5 µM (active) in assay [5]. For the same compound, the Potency in assay [11] was 30.4 µM (active); in assay [7], 27.3 µM (active); in assay [8], 18.7 µM (active); in assay [9] it was 18.7 µM (active). The Potency entry in assay [10] is “inactive”.
In the case of `COc1cc(N2CCN(C)CC2)ccc1Nc1nc(N)c(C(=O)c2c(Cl)cccc2Cl)s1`, the Potency entry in assay [1], in [2], in assay [5], in assay [17], in [7] and in [9] was “inactive” throughout. For the same compound, the Potency result in assay [10], in assay [14] and in assay [19] was “inactive” throughout. The Potency in assay [3] was 18.7 µM (active); in assay [6], 14.8 µM (active); in assay [12], 16.6 µM (active); in [8], 29.6 µM (active).
`O=C(O)C1=NC(C(=O)O)CC(C=CN2c3cc(O)c(OC4OC(CO)C(O)C(O)C4O)cc3CC2C(=O)O)=C1` (stereo unspecified): the Potency entry in assay [1], in [2], in assay [3], in assay [16], in assay [4] and in assay [5] was “inactive” throughout. For the same compound, the Potency result in [17], in assay [6], in assay [12], in [13], in [18] and in assay [7] was “inactive” throughout. Besides, the Potency result in assay [8], in assay [9], in assay [10] and in [14] was “inactive” in each case.
On to `CN1CC(=O)NC1=NC(=O)Nc1cccc(Cl)c1`, for which the Potency entry in assay [1], in [2], in assay [3], in [16], in [5] and in assay [18] was “inactive” each time. Besides, the Potency result in assay [8], in assay [9] and in [10] was “inactive” each time. Further, the Potency in assay [11] is 8.57 µM (active); in assay [6], 4.69 µM (active).
With `Cc1ccc2c(c1)c1c(n2CCc2ccc(C)nc2)CCN(C)C1`, the Potency result in [1], in assay [2], in [3], in [16], in [4] and in [5] was “inactive” throughout. The Potency result in assay [17], in assay [12], in assay [13], in assay [18], in assay [8] and in assay [9] was “inactive” throughout. Moreover, the Potency result in assay [10] and in [14] was “inactive” each time.
